The values below come from the supplement of paper PMC6555819.

What all share (experiment): PBM binding z-score (relative to random genomic background probes); higher = stronger binding; sequences stand for … in GC…GCGATTGACAGCGTAGAATGAAGG
Test [1] relates to FXR:RXRa (NR concentration 270 nM, RXRa partner concentration 90 nM). In outline:
(§1)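 Ligand-free nuclear receptor dimers were bound for 1 h to custom Agilent 4×180K protein-binding microarrays. Detection used antibodies against each partner (one per run). Binding z-scores rest on regression-normalized fluorescence, with random background probes as the reference.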

The subject of test [2] is LXRa:RXRa (NR concentration 270 nM, RXRa partner concentration 90 nM). The method, boiled down:
as §1

The subject of test [3] is LXRa homodimer (NR concentration 270 nM). In outline: as §1
The test system of test [4] is LXRb:RXRa (NR concentration 270 nM, RXRa partner concentration 90 nM). The method, boiled down:
as §1

The test system of test [5] is LXRb homodimer (NR concentration 270 nM). The method, boiled down:
as §1

Test [6] has as its system PPARa:RXRa (NR concentration 270 nM, RXRa partner concentration 90 nM). The method, boiled down:
as §1

The test system of test [7] is PPARg:RXRa (NR concentration 180 nM, RXRa partner concentration 90 nM). In outline: as §1
In test [8] the test system is PPARg:RXRa 270nM:90nM, anti-RXR (NR concentration 270 nM, RXRa partner concentration 90 nM). The method, boiled down:
as §1

Test [9] deals with PPARg:RXRa 30nM:10nM, anti-RXR (NR concentration 30 nM, RXRa partner concentration 10 nM). The method, boiled down: as §1
The subject of test [10] is PPARg:RXRa 90nM:30nM, anti-RXR (NR concentration 90 nM, RXRa partner concentration 30 nM). The method, boiled down: as §1
Test [11] has as its system PPARg:RXRa DBDmut IVT, anti-RXR (DBD mutation: RXRa K156A/R161A, NR concentration 270 nM, RXRa partner concentration 90 nM). In outline: as §1
Test [12] concerns PPARg:RXRa IVT, anti-PPARg (NR concentration 270 nM, RXRa partner concentration 90 nM). In outline:
as §1

The subject of test [13] is PPARg DBDmut:RXRa IVT, anti-PPARg (DBD mutation: PPARg1 K132A/R137A, NR concentration 270 nM, RXRa partner concentration 90 nM). The method, boiled down: as §1
Test [14] has as its system PPARg DBDmut IVT, anti-PPARg (DBD mutation: PPARg1 K132A/R137A, NR concentration 270 nM). The method, boiled down:
as §1

The test system of test [15] is PPARg homodimer (NR concentration 180 nM). The method, boiled down: as §1
The subject of test [16] is PXR:RXRa (NR concentration 270 nM, RXRa partner concentration 90 nM). In outline: as §1
In test [17] the test system is PXR homodimer (NR concentration 270 nM). The method, boiled down: as §1
Test [18] deals with RARa:RXR (NR concentration 270 nM, RXRa partner concentration 90 nM). The method, boiled down: as §1
Test [19] relates to RARa homodimer (NR concentration 270 nM). In outline: as §1
Test [20] relates to RARb:RXRa (NR concentration 270 nM, RXRa partner concentration 90 nM). The method, boiled down: as §1

Turning to CTCGAAAGGTCGGTTGAGGTGTGTATACGGATAA, the PBM binding z-score in test [1] was 1.83; in test [2] it was 1.28; in test [3] it was -0.285; in test [4] it was 1.05; in test [5] it was 0.0615; in test [6], 2.13. For the same sequence, the PBM binding z-score in test [7] is 0.162; in test [8], 0.619; in test [9] it was -0.0568; in [10], 0.492; in [11], -0.0512; in [12] it was 0.529. Further, the PBM binding z-score in test [13] is 0.177; in test [14], -0.218; in test [15], 0.679; in test [16], 1.43; in [17], 0.289; in test [18], 1.53. For the same sequence, the PBM binding z-score in test [19] was -0.365; in test [20] it was 2.68.

In the case of TCTTGCAGATCAATAGAGGTTAAGAAAGTGCGCT, the PBM binding z-score in test [1] is 0.606; in [2], 3.34; in test [3], 0.219; in [4], 2.04; in [5], -0.44; in [6], 1.9. Besides, the PBM binding z-score was -0.17 in test [7]; 1.1 in test [8]; 1.84 in test [9]; 1.35 in test [10]; 0.862 in [11]; 0.37 in test [12]. Further, the PBM binding z-score is 0.336 in [13]; -0.0409 in test [14]; -0.12 in test [15]; 3.03 in [16]; 0.036 in test [17]; 1.91 in test [18]. In addition, the PBM binding z-score in test [19] is -0.478; in test [20], 0.805.

Regarding AGAATGAGGTTAAGATCAGGGGAACAGAATACAT, the PBM binding z-score amounted to 2.39 in test [1]; 1.58 in test [2]; 0.0516 in test [3]; 1.98 in test [4]; 0.284 in test [5]; 3.55 in [6]. For the same sequence, the PBM binding z-score in test [7] turned out to be 2.33; in test [8], 2.48; in test [9] it was 0.75; in test [10], 1.88; in test [11], 3.34; in test [12], 2.63. The PBM binding z-score in test [13] amounted to 1.57; in test [14], 0.78; in [15], 1.05; in test [16], 1.43; in test [17], 0.765; in test [18] it was 2.02. For the same sequence, the PBM binding z-score in test [19] was determined as 0.798; in test [20], 1.95.

Consider CAAACTCGGTCAAGGTCAAAGTCGGTTTGTGCCA, for which the PBM binding z-score in test [1] came out at 5.73; in [2] it was 5.09; in test [3], 3.66; in test [4] it was 3.81; in test [5], 1.02; in test [6] it was 4.81. The PBM binding z-score in test [7] came out at 4.76; in [8] it was 4.8; in [9] it was 2.42; in [10], 3.93; in [11], 4.82; in test [12], 4.77. Further, the PBM binding z-score came to 1.56 in test [13]; 0.439 in [14]; 3.17 in test [15]; 4.98 in test [16]; 2.66 in [17]; 4.81 in test [18]. In addition, the PBM binding z-score in [19] was found to be 1.43; in test [20] it was 4.49.

On to CTTCCAAGGTGAACAAGGTCGTTGATTACTATTC, for which the PBM binding z-score was 1.17 in test [1]; 1.18 in test [2]; 0.234 in test [3]; 1.67 in [4]; -0.522 in test [5]; 2.49 in test [6]. In addition, the PBM binding z-score in [7] turned out to be 0.855; in test [8], 1.31; in [9], 0.0258; in test [10], 0.487; in test [11], 2.37; in [12], 2.58. The PBM binding z-score is 0.501 in [13]; -0.605 in [14]; 0.985 in test [15]; 2.6 in test [16]; 1.19 in test [17]; 1.97 in test [18]. Further, the PBM binding z-score in test [19] was -0.158; in [20], 2.18.

On to CGGAGTAGGTTATGGGGCATTCAGGCAACGGTGA, for which the PBM binding z-score was 0.339 in test [1]; 0.3 in [2]; 0.0885 in test [3]; 0.718 in [4]; -0.187 in test [5]; 2.92 in [6]. The PBM binding z-score in [7] turned out to be 4.95; in [8], 5.93; in test [9] it was 5.09; in test [10], 6.03; in test [11], 4.84; in [12], 5.14. Moreover, the PBM binding z-score is 0.983 in test [13]; -0.0364 in test [14]; 1.28 in test [15]; 0.209 in test [16]; 0.125 in [17]; 0.151 in [18]. The PBM binding z-score in [19] was determined as 0.386; in test [20], 0.965.

For the sequence TCTTATAGATCAAGCAGGTTAAGAAAGCCTGAGT, the PBM binding z-score was 0.514 in [1]; 0.381 in test [2]; -0.0643 in test [3]; 0.19 in test [4]; -0.324 in [5]; 0.961 in test [6]. Besides, the PBM binding z-score in test [7] was -0.00693; in [8] it was 1.62; in [9], 3.48; in [10], 2.75; in test [11] it was 2.41; in test [12], 0.395. Also, the PBM binding z-score worked out at 0.287 in test [13]; 0.665 in [14]; 0.243 in test [15]; 0.691 in [16]; 0.364 in test [17]; 0.658 in test [18]. The PBM binding z-score in test [19] stood at 0.426; in test [20], 0.33.
